This is a sample that favours compounds with a hit; in the whole collection about 19% have one here.
TDP1 cell CPT – growth inhibition of DT40 Tdp1-/-;hTDP1 cells with camptothecin (screen for TDP1 inhibitors); chicken DT40 Tdp1-/-;hTDP1 cells + 20 nM CPT, ATP luminescence, 48 h; Potency, µM (series often up to 46.2 µM), usual class: inhibitors; 12% of 420,000 active; also: nearly all actives have a fitted effect of over 55% in size
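Chicken DT40 Tdp1-/- cells stably complemented with human TDP1 were seeded at 400 cells/well in medium containing 20 nM camptothecin, exposed to pin-transferred compounds, and grown at 37 °C for at least 48 hr. Viability was read as ATP luminescence.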
TDP1 block – inhibitors of human tyrosyl-DNA phosphodiesterase TDP1; Q9NUW8; recombinant TDP1, AlphaScreen DNA substrate cleavage; Potency, µM (highest dose often 130 µM), hits mostly inhibitors; 0.28% of 350,000 active; AID 485290; also: nearly all actives have a fitted effect of over 40% in size
Target sequence (Q9NUW8 whole entry, looked up): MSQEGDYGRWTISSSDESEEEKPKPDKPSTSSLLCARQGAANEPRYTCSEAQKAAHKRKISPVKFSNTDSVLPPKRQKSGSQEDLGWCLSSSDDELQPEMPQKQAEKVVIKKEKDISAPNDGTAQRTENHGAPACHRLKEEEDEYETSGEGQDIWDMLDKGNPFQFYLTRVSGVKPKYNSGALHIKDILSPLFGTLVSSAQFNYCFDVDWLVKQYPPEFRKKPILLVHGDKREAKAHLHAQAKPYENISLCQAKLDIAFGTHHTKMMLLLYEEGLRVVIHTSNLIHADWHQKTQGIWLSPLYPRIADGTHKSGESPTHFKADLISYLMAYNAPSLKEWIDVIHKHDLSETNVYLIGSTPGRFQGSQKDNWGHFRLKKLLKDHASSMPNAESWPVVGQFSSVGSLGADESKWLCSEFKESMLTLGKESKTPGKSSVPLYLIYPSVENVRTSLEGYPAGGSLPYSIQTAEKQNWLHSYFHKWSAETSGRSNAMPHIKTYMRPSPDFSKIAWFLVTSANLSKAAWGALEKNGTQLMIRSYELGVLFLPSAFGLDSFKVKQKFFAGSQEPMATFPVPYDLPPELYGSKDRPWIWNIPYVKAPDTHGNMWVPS
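Recombinant human Tdp1 (E. coli-expressed, 1 nM final) preincubated with compounds 15 min at room temperature, then 5'-biotin/3'-phosphotyrosine-FITC DNA substrate (15 nM final) added for 5 min. AlphaScreen beads (10 ug/ml final) added 10 min; cleavage lowers signal.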
IL-1B inflam inh – inhibitors of inflammasome signaling (IL-1 beta secretion); activity change, % at 57.5 µM; THP-1 LPS/ATP IL-1B secretion, AlphaLISA, 16 h; active compounds read low; 4.7% of 360,000 active; in the data active = activity change below about -50%; inconclusive = mostly about -30% to -49%
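Secreted IL-1B measured by AlphaLISA bead assay after 16 h compound exposure of THP-1 cells; compounds (final up to 57.5 uM) added 1 h before LPS (250 ng/mL) and ATP (1.25 mM) stimulation; lower signal means less secretion.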
HepG2 tox – kills HepG2 cells in TGF-b inhibitor counter-screen. HepG2 CAGA-GFP viability, ATP luminescence, 18 h. Potency, µM (doses to about 46.1 µM), actives largely listed as cytotoxic. 0.76% of 410,000 active. AID 588856
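CellTiter-Glo luminescence gave cytotoxicity after 18 hours at 37 degrees C. The cells were HepG2 CAGA-GFP in 1% FBS DMEM, stimulated with 500 pg/mL TGF-beta after compound addition. %Activity was normalised to no-cell wells (complete cell-killing) and DMSO (no toxicity), and curves were fitted and classified.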
TGFb SMAD3 inh – blocks TGF-b signaling; HepG2 CAGA-GFP TGF-b/SMAD3 reporter, GFP fluorescence, 18 h; TGF-beta stimulated, 500 pg/mL final; 1.2% of 410,000 active; Potency, µM (highest dose often 46.1 µM), actives largely listed as inhibitors; AID 588855; also: nearly all actives have a fitted effect of over 65% in size
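Inhibition was scored as loss of TGF-beta-induced (500 pg/mL final, 18 hours, 37 degrees C) GFP in HEPG2 cells carrying a CAGA-GFP reporter, in DMEM with 1% FBS. Well GFP was summed per cell; Activity was normalised to unstimulated and stimulated DMSO wells, then concentration-response fitting.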
TDP1 cell noCPT – qHTS for Inhibitors of human tyrosyl-DNA phosphodiesterase 1 (TDP1): qHTS in cells in absence of CPT; DT40 Tdp1-/- hTDP1 cells, no CPT, ATP luminescence, 48 h; Potency, µM (top dose mostly 46.2 µM), actives largely listed as inhibitors; 15% of 420,000 active; also: nearly all actives have a fitted effect of over 55% in size
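Camptothecin absent (DMSO only). Human TDP1-complemented DT40 knockout cells, 400 cells/well, 37 °C for minimum 48 hr; ATP measured via CellTiter-Glo, 30 min dark incubation, luminescence.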
Of the large screens only hits and unclear results are named; the others gave an inactive call; ! = repeats disagree. Unless noted, calls follow the shape of the dose curve; as a rule, active = well fitted curve in the direction sought with a large enough effect; inconclusive = small, poorly fitted or top-dose-only effect, or another doubt; inactive = no such curve, though single readings can be large; an effect the other way counts as inactive or inconclusive.

Cc1ccc(-c2nc3n(n2)C(c2ccccc2Cl)C=C(c2ccc(Cl)cc2)N3)cc1 (configuration not stated)	TDP1 cell CPT inconclusive, TDP1 cell noCPT inconclusive (no result: IL-1B inflam inh)
CCN(C(=O)C(NS(=O)(=O)c1cccc2nsnc12)c1ccccc1)c1ccccc1 (configuration not stated)	TDP1 cell CPT inconclusive, TDP1 cell noCPT 23µM (no result: IL-1B inflam inh)
CN(CC(=O)Nc1ccccc1Cl)C(=O)c1ccc(Cl)c(S(=O)(=O)N2CCCCCC2)c1	TDP1 cell noCPT inconclusive
Cc1ccccc1CC(=O)Nc1ccc(C(=O)N2CCCC2)cc1	none
C=CCN(c1ccccc1)S(=O)(=O)c1cccc(C(=O)N2CC(C)CC(C)C2)c1 (configuration not stated)	TDP1 cell CPT 9.2µM, TDP1 cell noCPT 3.66µM
Clc1ccccc1-c1nnc2sc(-c3ccco3)nn12	none
Cc1ccc(NC(=O)CSc2nnc(CNC(=O)C34CC5CC(CC(C5)C3)C4)n2-c2ccc(F)cc2)cc1	TDP1 cell CPT 16.4µM, TGFb SMAD3 inh inconclusive, TDP1 cell noCPT inconclusive
COc1ccc(C(=O)Nc2ccnn2C2CCN(Cc3ccc4nonc4c3)CC2)cc1	TDP1 cell CPT inconclusive, TDP1 block 22µM, IL-1B inflam inh inconclusive, TGFb SMAD3 inh inconclusive, TDP1 cell noCPT inconclusive
CCOC(=O)C1=C(C)NC(SCC(N)=O)=C(C#N)C1c1ccccc1 (configuration not stated)	none
Cc1cccc(NC(=O)c2ccc3nccnc3c2)n1	TDP1 cell CPT inconclusive
CN(C)C(=O)c1ccc(-c2ccc3ncnc(Nc4ccccc4)c3c2)cc1	TDP1 cell CPT inconclusive, TDP1 cell noCPT 1.5µM (no result: TDP1 block, IL-1B inflam inh, HepG2 tox, TGFb SMAD3 inh)
CC(C)C[C@@H](CN1CCCC1CN1C(=S)NC[C@@H]1Cc1ccc(O)cc1)N1C[C@H](Cc2ccccc2)N(CC2CCCCC2)C1=S (some centres not stated)	TDP1 cell CPT inconclusive, TGFb SMAD3 inh inconclusive, TDP1 cell noCPT inconclusive (no result: TDP1 block)
Cc1ccc(S(=O)(=O)N(C)CCCC(=O)Nc2ccc(C)cc2C)cc1	TGFb SMAD3 inh inconclusive, TDP1 cell noCPT inconclusive
COc1ccc(N(CC(=O)N2CCN(c3ccc(Cl)cc3)CC2)S(=O)(=O)c2c(C)n[nH]c2C)cc1	TDP1 cell CPT inconclusive, IL-1B inflam inh -62, TDP1 cell noCPT inconclusive
CCOC(=O)C1CCN(C(=O)c2cc(-c3ccncc3)nc3ccccc23)CC1	TDP1 cell CPT inconclusive, TDP1 cell noCPT 21µM
Cn1ccnc1SCC(=O)c1ccc([N+](=O)[O-])cc1	TDP1 cell CPT 18.4µM, TDP1 cell noCPT inconclusive
COc1ccc(NC(=O)C(c2cc3c(cc2[N+](=O)[O-])OCO3)N(C)c2ccccc2)cc1 (configuration not stated)	TDP1 cell noCPT inconclusive
COc1ccc2c(c1)CCc1cc(C(=O)N3CCN(c4ccc(N5CCOCC5)nn4)CC3)sc1-2	TDP1 cell CPT 20.6µM, TGFb SMAD3 inh inconclusive, TDP1 cell noCPT inconclusive
CC(C)(C)C1CCc2c(C(=O)NNC(=O)/C=C/C(=O)O)csc2C1 (configuration not stated)	none
C/C(=N\NC(=O)c1cc(C)nc2ccccc12)c1ccco1	none
O=C(Cc1csc(-c2ccc(Cl)cc2)n1)Nc1cccc(S(=O)(=O)NC2=NCCC2)c1	IL-1B inflam inh -52
O=C(c1ccco1)N1CCN(C(c2ccccc2Cl)c2nnnn2Cc2cccs2)CC1 (configuration not stated)	TDP1 cell CPT inconclusive, TGFb SMAD3 inh inconclusive, TDP1 cell noCPT 26µM
CC(OC(=O)c1ccc(NS(=O)(=O)c2ccc3[nH]c(=O)[nH]c3c2)cc1)C(N)=O (configuration not stated)	none (no result: TDP1 block)
COc1ccc(-c2nc3c(C#N)c[nH]n3c2NC2CCCC2)c(OC)c1	TDP1 cell CPT 12µM, TDP1 cell noCPT inconclusive (no result: IL-1B inflam inh)
CC(C)C[C@H]1CN=C(N(C)C)N1CC1CCCCCC1	TDP1 cell CPT 13µM, TDP1 cell noCPT 20.6µM
CCN(C(=O)COc1cc(=O)n(CC)c2ccccc12)c1cc(Cl)ccc1OC	TDP1 cell CPT inconclusive, TDP1 cell noCPT 20.6µM
CC1CCCCC1NC(=O)c1nn(C)c2c1CS(=O)(=O)c1ccccc1-2 (configuration not stated)	TDP1 cell CPT inconclusive
CCN(CC)S(=O)(=O)c1ccc(Oc2ccc(S(=O)(=O)N(CC)CC)cc2)cc1	TDP1 cell CPT 18.4µM, IL-1B inflam inh inconclusive, TDP1 cell noCPT 5.8µM
COc1ccc(CNC(=O)C2CCN(S(=O)(=O)c3cccc(-c4noc(C)n4)c3)CC2)cc1	TDP1 cell CPT 23µM, TDP1 cell noCPT 9.2µM (no result: IL-1B inflam inh)
CCc1nc2ccc(C(=O)NCCCn3ccnc3)cn2c1N(C)C(=O)C1CCCCC1	none (no result: TDP1 block)
COCCNC(=O)c1[nH]c2cc(C)ccc2c1Sc1ccc(Cl)cc1	none (no result: IL-1B inflam inh)
COc1cc2c(cc1OC)-c1nnc(-c3ccco3)n1C1(CCCC1)C2	TDP1 cell CPT inconclusive, TDP1 cell noCPT 18µM
CCCCN1C(=O)C(NC(C)=O)c2cc(Br)ccc21 (configuration not stated)	TDP1 cell CPT inconclusive, TDP1 cell noCPT 21µM
CCS(=O)(=O)c1ccc(-c2csc(-c3ccccc3Cl)n2)c(Cl)c1Cl	TDP1 cell CPT inconclusive, TDP1 cell noCPT 23µM
COC(=O)c1ccc(N2CCN(S(=O)(=O)c3ccc(C)cc3)CC2)c([N+](=O)[O-])c1	TDP1 cell CPT 18.4µM, TDP1 cell noCPT 20.6µM
O=C(OCCOc1ccccc1F)c1cccc(S(=O)(=O)N2CCOCC2)c1	none
O=S(=O)(c1ccccc1)c1nnn2c1nc(Nc1ccccc1)c1cc(Cl)ccc12	TDP1 cell CPT inconclusive, TDP1 cell noCPT inconclusive (no result: IL-1B inflam inh)
CC(=O)c1c(N2CCCC2)[nH]c(-c2ccccc2)nc1=S	TDP1 cell CPT inconclusive, TDP1 cell noCPT inconclusive
CCn1c(NC(=O)C2CCCCC2)nc2ccccc21	TDP1 cell CPT 18µM, TDP1 cell noCPT 13µM
Nc1nc(CN2CCCCC2)cs1	none
COc1cc2c(c(OC)c1OC)-c1ccc(NCc3ccccc3)c(=O)cc1C(NC(C)=O)CC2 (configuration not stated)	TDP1 cell CPT 0.92µM, TGFb SMAD3 inh inconclusive, TDP1 cell noCPT 0.92µM (no result: TDP1 block)
Nc1cc2c(cc1Cl)N(Cc1ccccc1)C(=O)CO2	none
CCC(C)c1ccccc1NC(=O)Cc1coc2cc3c(cc12)CCC3 (configuration not stated)	TDP1 cell CPT inconclusive, TGFb SMAD3 inh inconclusive, TDP1 cell noCPT 18µM
O=C(OCc1ccccc1)N1CCC2CC1c1ccc(-c3cccc(F)c3)cc12 (configuration not stated)	TDP1 cell CPT inconclusive, TGFb SMAD3 inh inconclusive, TDP1 cell noCPT inconclusive (no result: TDP1 block)
Cc1cc2c(s1)c(/C=N/O)c(C(=O)NCc1ccccc1F)n2C	none (no result: TDP1 cell CPT, IL-1B inflam inh, HepG2 tox, TGFb SMAD3 inh, TDP1 cell noCPT)

Bioassay records from PubChem BioAssay.
